Like-named read-outs stand apart in the source and are kept apart here.
Test system: P. berghei-ANKA-GFP-LucCON liver stage parasites in HepG2-A16-CD81EGFP cells
Conditions: 48 h

With `COc1ccc(-c2c[n+](CC(=O)c3cccs3)c3n2CCC3)cc1` [MLS000333575] the “% viability” value (1 µM) was 1.153 and the “% viability” value (3 µM) was 0.8461.
With `COC(=O)C1=C(C)NC(C)=C(C(=O)OCCCN2CCC(c3ccccc3)(c3ccccc3)CC2)C1c1cccc([N+](=O)[O-])c1` (stereo not shown) [NCGC00163135] the “% viability” value (1 µM) was 0.1886 and the “% viability” value (3 µM) was 0.1117.
